From the OligoGym collection come the findings set out here.
Also: reference of the scale not given here.

For one experiment, the target named is DENND3. As to the kind of experiment: pooled miR-30 sensor sort-seq; sequence = guide strand. Particulars: shRNA.
In the case of TTGATGATGTAGATGACGGAGT, the sensor-assay potency score (higher = more potent) was -0.511.
On to TAGATGACGGAGTCTTCCGAGC, for which the sensor-assay potency score (higher = more potent) was -1.16.
On to TTGAACACGGTCACCTTGCCTT, for which the sensor-assay potency score (higher = more potent) was -0.0431.
Sequence TATTTATCAGAACTAAACCGTC had a sensor-assay potency score (higher = more potent) of -0.811.
TTGTAGAAATCTTTGAATGTTT returned a sensor-assay potency score (higher = more potent) of -1.03.
On the same count and under the same terms, the figure for TAAATGATTCTTTACATCCCTG is -0.0961.
For the sequence TTATCGTCCGTGGACTTGGAGT, the sensor-assay potency score (higher = more potent) was -1.3.
With TTGGACTTAGAAGCATTCCATT, the sensor-assay potency score (higher = more potent) is -1.49.
Sequence TTCCACACCAGCACCATGCCGT gave a sensor-assay potency score (higher = more potent) of -0.0924.
TAGAGCAGCACGTCCACCGCTT came in with a sensor-assay potency score (higher = more potent) of 0.371.
Turning to TATCAGAACTAAACCGTCGGCT, the sensor-assay potency score (higher = more potent) came to 0.0696.
On the same count and under the same terms, the figure for TTATCAGAACTAAACCGTCGGC is -0.359.

The next experiment addresses DEXI. Described as above. Particulars: shRNA.
In the case of AATCTCTCTTCCACTCTCCTGG, the sensor-assay potency score (higher = more potent) is -0.0495.
The sequence TTAAGTAGGCACAACACTCATA returned a sensor-assay potency score (higher = more potent) of -0.271.
TAACCTGAAATGAAGGAGCGAG returned a sensor-assay potency score (higher = more potent) of -0.355.
TCAAACAGGAACCTCTCTGTTG came in with a sensor-assay potency score (higher = more potent) of -0.754.
Same read-out and setting: the figure for TTCCTGTAAACATCCATCGCAG is -0.501; for TAACGTGGCACTCACCAGCATG it is -1.35.
For TAGAGGGCAGCAGCGGCGGCGG, the sensor-assay potency score (higher = more potent) is -1.83.
Same read-out and setting: the figure for TAAACATCCATCGCAGCTGCAA is -0.291.
